Sampled rows, rich in hits. Any-hit rate of the full collection: about 9.3%.
NPC1 promoter act: activators of NPC1 promoter. Potency, µM (titrated, usually from 9.22 µM), usual class: activators. 2.4% of 320,000 active. Huh7 NPC1 promoter luciferase reporter, 24 h; note: nearly all actives have a fitted effect of over 60% in size
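Stably transfected Huh7 (NPC1 promoter→luciferase), 1500 cells/well in Opti-MEM + 10% FBS, 2 h settle, then compound 24 h at 37 °C. Luminescence after 10 min with Amplite reagent.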
Rab9 promoter act: activates the Rab9 promoter. Huh7 Rab9 promoter-luciferase reporter, luminescence, 24 h. Potency, µM (highest dose often 9.22 µM), hits mostly activators. 2.8% of 320,000 active. AID 485297; note: nearly all actives have a fitted effect of over 60% in size
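Cell-based reporter: Huh7 stable for Rab9 promoter-driven luciferase, plated in reduced-serum medium with 10% FBS at 1500 cells/well, compound-treated 24 h at 37 °C, luminescence read after 10 min reagent.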
ELG1 repair inh: inhibitors of ELG1-dependent DNA repair in HEK293T cells. HEK293T ELG1-luciferase reporter, luminescence, 16 h; DNA damage induced by 5-fluorouridine. Potency, µM (top dose mostly 46.1 µM), actives largely listed as inhibitors. 2.3% of 330,000 active. AID 504467; note: nearly all actives have a fitted effect of over 55% in size
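Step one: seed 2,000 cells per well. Step two: pin-transfer compound or DMSO alongside 5-fluorouridine. Step three: incubate 16 hr, 37 °C, 5% CO2. Step four: add ONE-Glo, wait 30 min, read luminescence.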
SMN2 splice enh: SMN2 splice variant enhancement; HEK293 SMN2-luciferase splicing reporter, luminescence, 30-36 h; 2.8% of 210,000 active; Potency, µM (titrated, usually from 46.1 µM), most hits filed as activators; note: nearly all actives have a fitted effect of over 55% in size
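HEK293 cells carry an SMN2 […]–luciferase reporter in which exon 7 inclusion puts luciferase in frame. Cells were plated 10-12 h before compound addition, then incubated 30-36 h at 37C. ONE-Glo luminescence was read; sodium butyrate at 4.5 mM final served as control.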
FLuc modulator: inhibits or activates purified firefly luciferase, miR-21 counter-screen. P08659. purified FLuc, Km substrates, luminescence inhibition. Potency, µM (doses to about 57.5 µM), usual class: inhibitors. 6.9% of 360,000 active. AID 588342; note: nearly all actives have a fitted effect of over 55% in size
Target sequence (P08659 whole entry, looked up): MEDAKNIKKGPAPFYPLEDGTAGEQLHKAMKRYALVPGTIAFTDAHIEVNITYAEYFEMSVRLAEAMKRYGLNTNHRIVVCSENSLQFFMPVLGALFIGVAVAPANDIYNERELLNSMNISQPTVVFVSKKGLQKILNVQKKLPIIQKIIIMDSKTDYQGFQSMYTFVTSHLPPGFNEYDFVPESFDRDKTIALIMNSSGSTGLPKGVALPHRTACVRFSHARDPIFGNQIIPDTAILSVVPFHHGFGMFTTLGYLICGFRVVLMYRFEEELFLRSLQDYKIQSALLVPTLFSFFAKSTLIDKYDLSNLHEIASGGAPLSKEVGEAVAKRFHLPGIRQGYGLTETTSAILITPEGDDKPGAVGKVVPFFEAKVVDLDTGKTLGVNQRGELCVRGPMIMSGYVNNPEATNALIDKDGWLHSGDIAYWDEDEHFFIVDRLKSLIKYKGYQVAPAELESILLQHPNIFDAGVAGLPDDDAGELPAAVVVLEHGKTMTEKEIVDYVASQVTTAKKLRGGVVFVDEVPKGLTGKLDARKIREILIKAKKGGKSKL
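Biochemical qHTS of compounds, final roughly 60 µM downward over six points, against 10 nM purified firefly luciferase using Km concentrations of substrates (10 uM D-luciferin, 10 uM ATP) in Tris acetate pH 7.5 buffer; luminescence output.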
ELG1 genotox: induces genotoxicity in HEK293T cells with luciferase-tagged ELG1 | HEK293T ELG1-luciferase reporter, luminescence, 16 h | Potency, µM (highest dose often 46 µM), hits mostly activators | 1.3% of 330,000 active | AID 504466; note: nearly all actives have a fitted effect of over 60% in size
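HEK293T cells expressing luciferase-tagged ELG1 were exposed to compound or DMSO vehicle for 16 hr at 37 °C and 5% CO2. Luciferase activity was then measured with ONE-Glo after 30 min at room temperature.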
A number is an active result; - = inactive; ? = inconclusive; . = not tested or not shown; [ ] = remark or other dose. Calls come from the whole dose curve; as a rule, active = well fitted curve in the direction sought with a large enough effect; inconclusive = small, poorly fitted or top-dose-only effect, or another doubt; inactive = no such curve, though single readings can be large; an effect the other way counts as inactive or inconclusive.

SMILES	NPC1 promoter act	Rab9 promoter act	ELG1 repair inh	SMN2 splice enh	FLuc modulator	ELG1 genotox
Cc1ccc(CC(=O)O/N=C(\N)c2ccccn2)cc1	4.47µM	?	?	.	4.78µM	?
COc1ccc(C(=O)Nn2c(SCc3cccc([N+](=O)[O-])c3)nc3ccccc3c2=O)cc1	4µM	3.5µM	?	.	5.4µM	0.73µM
CCOC(=O)NC(CC(=O)O)c1ccc(OCC)cc1 (stereo unspecified)	-	-	-	-	-	-
Cc1nc(C)n(C)c(=O)c1-c1ccccc1	-	-	-	.	-	-
Cc1cc(C)c2c(=O)cc(CSCC(=O)Nc3nnc(C)s3)[nH]c2c1	.	.	.	.	-	.
CC1CCCCC1NC(=O)Cn1ncc2ccccc21 (stereo unspecified)	-	-	?	-	-	-
Cc1ccc(N2N=C(c3ccc(Br)cc3)CCC2=O)cc1	-	-	-	-	-	-
Cc1ccc(C(=O)COC(=O)CNC(=O)c2cccs2)cc1	.	.	.	-	-	.
Cc1c(C(=O)NCc2ccccc2Cl)sc2nc(-c3ccc(F)cc3)cn12	.	.	.	.	-	.
O=C(Nc1ccccc1C(=O)N/N=C/c1ccco1)c1ccc(Cl)cc1	-	-	-	-	2.1µM	-
CCOC(=O)c1c(-c2ccccc2)oc2ccc(OCc3ccc(C)cc3)cc12	.	.	.	-	-	.
COc1ccc(-n2nc(C(=O)NCC(=O)N3CC(C)CC(C)C3)c3ccccc3c2=O)cc1 (stereo unspecified)	-	-	13µM	.	19µM	-
CC(=O)Nc1ccc(S(=O)(=O)NCc2cn3c(C)csc3n2)cc1	-	-	-	-	-	-
Cc1c(/C=N\NC(=O)C2COc3ccccc3O2)c2ccccc2n1C (stereo unspecified)	-	-	-	-	?	-
O=C(NNC1CC(=O)N(c2ccccc2)C1=O)c1ccc(COc2ccccc2Cl)o1 (stereo unspecified)	-	-	-	-	17µM	-
Cc1ccc2nc(-c3ccc(NC(=O)COc4ccccc4C(C)(C)C)cc3)sc2c1	.	.	.	?	9.53µM	.
O=C(NCCOc1ccccc1)c1ccc2c(c1)OCO2	0.28µM	0.28µM	?	2.5µM	0.76µM	?
O=C(Nc1cccc(O)c1)c1noc2c1CCCCC2	?	?	?	-	0.95µM	?
Cc1cccc(OCCNc2nc3c(c(=O)n(C)c(=O)n3C)n2C)c1	-	-	-	-	-	-
O=C(Nc1ccccc1C(=O)N1CCOCC1)c1noc2c1CCCC2	-	-	-	-	-	-
c1ccc(C2=NNC(=NCc3ccc4c(c3)OCO4)SC2)cc1	?	?	?	.	27µM	-
O=C(CCCN1C(=O)/C(=C/c2ccccc2Cl)SC1=S)NNC(=O)c1cccnc1	-	-	-	.	13µM	-
CCc1nnc(NC(=O)CSc2nc3c(cc2C#N)CCC3)s1	2.8µM	2.2µM	?	13µM	0.85µM	?
CC(=O)Nc1ccc(C(=O)NNS(=O)(=O)c2ccc(C)cc2)cc1	-	-	-	-	-	-
N/C(=N\OC(=O)CCCOc1ccc(Cl)cc1Cl)c1ccccn1	-	-	-	-	-	-
SMILES	NPC1 promoter act	Rab9 promoter act	ELG1 repair inh	SMN2 splice enh	FLuc modulator	ELG1 genotox
Cc1ccc(C)c(-c2cc(C(=O)Nc3cccc(C(=O)O)c3)c3ccccc3n2)c1	-	-	-	-	-	-
CSc1cccc2sc(NC(=O)C3=COCCO3)nc12	-	-	?	.	-	-
Brc1ccc2ncnc(NCc3ccccc3)c2c1	-	-	4.1µM	-	-	-
COc1ccc(N(C(=O)c2ccco2)S(=O)(=O)c2cccc([N+](=O)[O-])c2)cc1	-	-	-	-	-	-
Cc1ccc(NC(=O)Nc2cccc(C)n2)cc1	-	-	?	16µM	2.4µM	?
COc1ccc(CCNc2ncnc3c2c(C)c(C)n3CCO)cc1OC	-	-	23µM	.	?	-
O=S1(=O)CCOC[C@H](c2ccccc2)N1Cc1cccc(Cl)c1	-	-	-	.	-	-
O=C(Nc1nccs1)c1ccc(-c2ccccc2Cl)o1	2.5µM	2.5µM	?	11µM	2.4µM	4.1µM
COCCNc1nnc(SC(C)C(=O)Nc2ccc(-c3nc4ccc(C)cc4s3)cc2)s1 (stereo unspecified)	1.6µM	0.28µM	?	.	3µM	?
COc1cc(OC)cc(C(=O)c2c(C)c(C#N)c3ccccn23)c1	-	-	-	.	-	-
NC(=O)c1ccccc1NS(=O)(=O)Cc1ccc(Cl)cc1	-	-	-	-	-	-
CSc1ccccc1C(=O)C1CCCN(C(=O)c2cncs2)C1 (stereo unspecified)	-	-	-	.	-	-
COc1cc(OC)cc(C(=O)Nc2ccc(S(=O)(=O)Nc3onc(C)c3C)cc2)c1	.	.	.	-	?	.
CCOc1ccccc1N1CCN(S(=O)(=O)c2cc(C)ccc2OC)CC1	?	2.51µM	?	.	16.9µM	?
CCOc1ccc(/C=N/N(C)c2ccccc2)cc1OC	?	3.16µM	?	25.1µM	4.78µM	4.61µM
CCN(CC)c1ccc(C=Nc2ccc(C)cc2)c(O)c1	-	-	-	-	11µM	-
COc1ccccc1/C=C1/C(=O)N(c2ccc([N+](=O)[O-])cc2)N=C1C	-	-	-	.	?	-
CCCCC(=O)NC(=S)Nc1cccc(NC(=O)c2ccccc2)c1	-	-	?	-	?	-
CCC(=O)n1nc(-c2ccc(Cl)cc2)nc1SC	-	?	?	13µM	?	?
O=C(Nc1ccc(Cl)cc1)N1CCN(c2ccc3nnc(-c4ccc(F)cc4)n3n2)CC1	-	-	4.6µM	-	-	-
O=c1oc(-c2ccccc2F)nc2scc(-c3ccccc3)c12	-	?	?	.	4.8µM	?
O=C(Nc1ccc2nc(SCc3ccccc3)sc2c1)c1cccc(F)c1	.	.	.	.	-	.
CCOc1ccc(NC(=O)C2CCCN2C(=O)OCc2ccccc2)cc1 (stereo unspecified)	-	-	-	-	-	-
O=C(COC(=O)c1ccco1)NCc1ccc(Cl)cc1Cl	.	.	-	.	.	-
CCc1nnc(NC(=O)CSc2nc(C)cc(C)c2C#N)s1	?	0.5µM	?	11µM	?	?
SMILES	NPC1 promoter act	Rab9 promoter act	ELG1 repair inh	SMN2 splice enh	FLuc modulator	ELG1 genotox
O=S(=O)(c1cccc(S(=O)(=O)N2CCC(Cc3ccccc3)CC2)c1)N1CCOCC1	-	-	-	-	-	-
O=C(NCc1cccnc1)Nc1cccc(Cl)c1	-	-	?	.	-	-
O=Cc1ccc(OCC(=O)Nc2ccccc2-c2ccccc2)cc1	-	-	-	.	-	-
O=C(N=Nc1c(O)[nH]c2ccccc12)c1ccc2c(c1)OCO2	2.24µM	0.562µM	?	11.2µM	0.601µM	?
COc1ccc(Nc2nc(-c3ccc(OC)cc3)cs2)cc1	3.2µM	1.6µM	?	?	?	?
COc1ccccc1/C=N/NC(=O)c1ccc(Br)cc1	-	-	?	-	13µM	-

Screening data deposited in PubChem BioAssay by National Center for Advancing Translational Sciences (NCATS).
